{
  "source": "PubChem BioAssay AID651717",
  "about": "(Broad Institute, 2012)",
  "note": "The campaign covered roughly 1,200 compounds. About 950 (79%) were called active. So high a share suggests a set chosen from earlier hits. Not all results are given here. Entries with a potency or affinity are not part of this list. Unmarked numbers belong to inactive results.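 How the source made its calls: active means signal rises and fitted curve reaches 40% activity at or below the top valid tested dose, in every replicate test; inconclusive means replicate tests give mixed calls; inactive means the rest, including activity in the opposite direction.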",
  "data": [
    {"test": "Bmi1-luciferase reporter activators in mESC, dose response, esBAF inhibitor project, mouse embryonic stem cells, cherry-pick (AID 651717);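 further: luciferase knocked into Bmi1 locus with EF-1a renilla as cell number control; rising ratio signals esBAF inhibition which derepresses Bmi1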", "conditions": "firefly/renilla ratio, 24 h, active compounds read high; at 35 µM unless noted", "values": [
      {"smiles": "Cc1ccc(CNC(=O)c2cccc3c2C(=O)c2ccc(N4CCC(C)CC4)cc2S3(=O)=O)cc1", "max activity": "-5.88% [at 0.5 µM]"},
      {"smiles": "O=C(NCc1cccs1)Nc1cccc(Cl)c1", "max activity": "-20.3%"},
      {"smiles": "C[C@@H]1CN([C@@H](C)CO)C(=O)c2cccc(NC(=O)Nc3ccc4c(c3)OCO4)c2O[C@H]1CN(C)Cc1ccc(Cl)c(Cl)c1", "max activity": "-35% [at 18 µM]"},
      {"smiles": "C/C(=N\\NC(=O)c1ccc(Cn2cc(Br)cn2)o1)c1ccc(NC(=O)c2ccoc2C)cc1", "max activity": "18.3% [at 16 µM]"},
      {"smiles": "Cc1cccc(-c2nnc(-c3cccc(NC(=O)Cc4cccs4)c3)o2)c1", "max activity": "34.9%"},
      {"smiles": "Cc1ccc(S(=O)(=O)Nc2cccc(-c3ccc(N4CCCCCC4)nn3)c2)c(C)c1", "max activity": "27.4% [at 4.2 µM]"},
      {"smiles": "Cc1ccc(S(=O)(=O)Nc2cccc(-c3ccc(N4CCCCCC4)nn3)c2)cc1", "max activity": "29.4% [at 4.2 µM]"},
      {"smiles": "C[C@@H]1CN([C@@H](C)CO)S(=O)(=O)c2ccc(-c3ccc(F)cc3)cc2O[C@H]1CN(C)C(=O)C1CC1", "max activity": "-26.9%"},
      {"smiles": "C[C@H]1CCCCO[C@H](CN(C)C(=O)Nc2ccc(F)cc2)[C@@H](C)CN([C@@H](C)CO)C(=O)c2cc(NC(=O)Nc3ccc4c(c3)OCO4)ccc2O1", "max activity": "-13.8% [at 8 µM]"},
      {"smiles": "C[C@@H]1CCCCO[C@@H](CN(C)Cc2ccncc2)[C@@H](C)CN([C@@H](C)CO)C(=O)c2cc(NC(=O)Nc3ccc4c(c3)OCO4)ccc2O1", "max activity": "11%"},
      {"smiles": "C[C@H]1CCCCO[C@@H](CN(C)Cc2ccncc2)[C@@H](C)CN([C@@H](C)CO)C(=O)c2cc(NC(=O)Nc3ccc4c(c3)OCO4)ccc2O1", "max activity": "-19.5%"},
      {"smiles": "C[C@H](CO)N1C[C@H](C)[C@@H](CN(C)Cc2ccc(-c3ccccc3)cc2)Oc2c(NC(=O)Nc3ccc4c(c3)OCO4)cccc2C1=O", "max activity": "-20.6%"},
      {"smiles": "C[C@H](CO)N1C[C@H](C)[C@H](CN(C)Cc2ccncc2)OCCCC[C@H](C)Oc2ccc(NC(=O)Nc3ccc4c(c3)OCO4)cc2C1=O", "max activity": "-10.9%"},
      {"smiles": "O=C(CNc1ccc(Br)cc1)c1ccc(Br)s1", "max activity": "12.9% [at 4.2 µM]"},
      {"smiles": "CCc1c(C(=O)Nc2ccc(C)c(C)c2)[nH]c(C)c1C(C)=O", "max activity": "13.1% [at 4.2 µM]"},
      {"smiles": "COc1ccc2oc(C(=O)OCC(=O)Nc3ccc(C)c(S(=O)(=O)N4CCOCC4)c3)c(C)c2c1", "max activity": "34.7%"},
      {"smiles": "C[C@H](CO)N1C[C@H](C)[C@@H](CN(C)C(=O)Nc2ccc(F)cc2)OCCCC[C@H](C)Oc2ccc(NC(=O)Nc3ccc4c(c3)OCO4)cc2C1=O", "max activity": "15.2% [at 8 µM]"},
      {"smiles": "CC(C)c1ccc(NC(=O)C(c2ccccc2)N2CC(=O)Nc3ccccc32)cc1", "note": "(stereo not drawn)", "max activity": "10.6%"},
      {"smiles": "Cc1ccc(C(=O)Nc2nc(=O)n(C(=O)c3ccccc3C)s2)cc1", "max activity": "38.3% [at 16 µM]"},
      {"smiles": "Cc1ccc(-n2nc(C(=O)c3ccccc3)n3c(=O)cc(-c4ccccc4)nc23)cc1", "max activity": "5.74% [at 16 µM]"},
      {"smiles": "C[C@@H]1CCCCO[C@@H](CN(C)C(=O)Nc2ccc3c(c2)OCO3)[C@H](C)CN([C@H](C)CO)C(=O)c2cc(NC(=O)Nc3ccc4c(c3)OCO4)ccc2O1", "max activity": "17.2% [at 16 µM]"},
      {"smiles": "C[C@H](CO)N1C[C@H](C)[C@@H](CN(C)C(=O)Nc2ccc3c(c2)OCO3)OCCCC[C@H](C)Oc2ccc(NC(=O)Nc3ccc4c(c3)OCO4)cc2C1=O", "max activity": "12.8%"},
      {"smiles": "C[C@@H]1CN([C@@H](C)CO)C(=O)c2cc(NC(=O)Nc3ccc4c(c3)OCO4)ccc2O[C@H]1CN(C)C(=O)Nc1ccc(C(F)(F)F)cc1", "max activity": "-14.9%"},
      {"smiles": "C[C@@H]1CN([C@@H](C)CO)C(=O)c2cc(NC(=O)Nc3ccc4c(c3)OCO4)ccc2O[C@@H](C)CCCCO[C@@H]1CN(C)C(=O)Nc1ccc2c(c1)OCO2", "max activity": "18.2%"},
      {"smiles": "O=C(CCCc1ccccc1)Nc1ccccc1C(F)(F)F", "max activity": "21.6%"},
      {"smiles": "C[C@@H]1CN([C@@H](C)CO)C(=O)c2cc(NC(=O)Nc3ccc4c(c3)OCO4)ccc2O[C@@H](C)CCCCO[C@H]1CN(C)C(=O)Nc1ccccc1", "max activity": "33.3%"},
      {"smiles": "C[C@@H]1CCCCO[C@H](CN(C)C(=O)Nc2ccc(F)cc2)[C@H](C)CN([C@@H](C)CO)C(=O)c2cc(NC(=O)Nc3ccc4c(c3)OCO4)ccc2O1", "max activity": "7.08% [at 1 µM]"},
      {"smiles": "O=S(=O)(c1cccs1)N1CN(Cc2ccc(Cl)cc2)c2nc3ccccc3nc21", "max activity": "-33.7%"},
      {"smiles": "COc1ccc(-c2nn(-c3ccccc3)cc2/C=C(\\CC(=O)O)c2nc3ccccc3s2)cc1OC", "max activity": "26.9%"},
      {"smiles": "C[C@@H]1CCCCO[C@@H](CN(C)S(=O)(=O)c2cn(C)cn2)[C@H](C)CN([C@H](C)CO)C(=O)c2cc(NC(=O)Nc3ccc4c(c3)OCO4)ccc2O1", "max activity": "-9.02% [at 2.1 µM]"},
      {"smiles": "CN(c1ccc(O)cc1)S(=O)(=O)c1ccc2ccccc2c1", "max activity": "14.3% [at 8 µM]"},
      {"smiles": "CCCN(Cc1ccc(C)cc1)C(=O)c1ccc(CNS(=O)(=O)c2ccc(C(C)=O)cc2)cc1", "max activity": "33.1% [at 16 µM]"},
      {"smiles": "COc1cccc(CN(C(=O)c2cc3ccccc3oc2=O)C2CC2)c1", "max activity": "35% [at 8 µM]"},
      {"smiles": "O=C1NC[C@H](c2ccccc2)OC(=O)[C@@H](Cc2ccc(F)cc2)C/C=C\\C[C@H]1CC(=O)N(CCO)Cc1ccccc1", "max activity": "25.5%"},
      {"smiles": "COC(=O)c1ccc2c(=O)n(CC3CCCO3)c(SCC(=O)Nc3ccccc3Cl)nc2c1", "note": "(stereo not drawn)", "max activity": "24.8% [at 8 µM]"},
      {"smiles": "C[C@@H]1CCCCO[C@@H](CN(C)C(=O)Nc2cccc3ccccc23)[C@H](C)CN([C@H](C)CO)C(=O)c2cc(NC(=O)C3CCCCC3)ccc2O1", "max activity": "28.2% [at 16 µM]"},
      {"smiles": "COc1ccc(CNC(=O)N(C)C[C@@H]2OCc3ccccc3-c3c(n(C)c4ccccc34)C(=O)N([C@H](C)CO)C[C@@H]2C)cc1", "max activity": "-26.4% [at 30 µM]"},
      {"smiles": "COc1ccc(-c2cc(C(=O)N3CCCCCC3)no2)cc1OC", "max activity": "32.3%"}
    ]}
  ]
}
